According to PubChem BioAssay AID2283234 (EPA ToxCast):
Records with an inconclusive call do not appear. The source made the active and inactive calls. Rule for the calls: active = hit-call score of the fitted dose curve at least 0.9, where 1 is the maximum; inconclusive = response in the unintended direction; inactive = score below 0.9.

Molecular target: human Dual Specificity Styrosine-Phosphorylation-Regulated Kinase 1A (DYRK1a), DYRK1A (gene 1859) (UniProt Q13627)
Assay: NVS_ENZ_hDYRK1a: NovaScreen (NVS) Enzymatic Assay for human Dual Specificity Styrosine-Phosphorylation-Regulated Kinase 1A (DYRK1a)
Protocol: NVS_ENZ_hDYRK1a is a biochemical, single-readout assay that uses extracted gene-proteins in a cell-free assay. Measurements were taken 1 hour after chemical dosing in a 96-well plate.NVS_ENZ_hDYRK1a is one of one assay component(s) measured or calculated from the NVS_ENZ_hDYRK1a assay. It is designed to make measurements of enzyme activity, a form of enzyme reporter, as detected with fluorescence intensity signals by Fluorescence and electrophoretic mobility shift technology.Data from the assay component NVS_ENZ_hDYRK1a was analyzed into 1 assay endpoint. This assay endpoint, NVS_ENZ_hDYRK1a, was analyzed in the positive analysis fitting direction relative to DMSO as the negative control and baseline of activity. Using a type of enzyme reporter, loss-of-signal activity can be used to understand changes in the enzymatic activity as they relate to the gene DYRK1A. Furthermore, this assay endpoint can be referred to as a primary readout, because this assay has produced multiple assay endpoints where this one serves a enzymatic activity function. To generalize the intended target to other relatable targets, this assay endpoint is annotated to the kinase intended target family, where the subfamily is dual-specific kinase.
Binding assays used specific radioligands (tritiated, iodinated) with non-radioactive competitive displacement ligands in agonist or antagonist protocols (as indicated) and various reference compounds and inhibitors to titrate specific binding to receptors and transporters. Most enzyme assays (CYPs, kinases, phosphatases, proteases, HDACs) used recombinant protein and specific substrates (fluorescence mostly, some colorimetric and radioactive) and inhibitors, followed by a biochemical separation of substrate and product. All assays for the biochemical HTS were initially run in duplicate at a single concentration (10 uM for CYP450 assays and 25 uM for all others). […] Each assay was run with positive and negative controls, and concurrent controls on every plate. The follow-up (secondary) screen tested active chemical-pairs in concentration series, as well as a few additional assays not tested in the primary screen, some selected negative inactives, and several cases re-run in the concentration series for confirmatory purposes.

Compound | AC50 | outcome
CC1=NNC(=O)N(/N=C/c2cccnc2)C1 | 13.5 µM (active) | 
O=C(O)c1nc(Cl)ccc1Cl |  | inactive
N#Cc1c[nH]cc1-c1cccc2c1OC(F)(F)O2 |  | inactive
O=C(Nc1ccccc1)Nc1ccnc(Cl)c1 | 25 µM (active) | 
COP(N)(=O)SC (stereo not drawn) |  | inactive
CN(C)[C@@H]1C(=O)C(C(N)=O)=C(O)[C@@]2(O)C(=O)C3=C(O)c4c(O)cccc4[C@@](C)(O)[C@H]3[C@H](O)[C@@H]12 | 16.7 µM (active) | 
COc1cc(OC)nc(NC(=O)NS(=O)(=O)c2cc(NC=O)ccc2C(=O)N(C)C)n1 |  | inactive
CCN(CC)C(=O)SCc1ccc(Cl)cc1 |  | inactive
Nc1c(Cl)cc([N+](=O)[O-])cc1Cl | 14.7 µM (active) | 
CNC(=O)ON=C(SC)C(=O)N(C)C |  | inactive
CCCCOC(=O)c1ccccc1C(=O)OCCCC |  | inactive
N#Cc1c(Cl)c(Cl)c(Cl)c(C#N)c1Cl |  | inactive
O=C(Nc1ccccc1)Nc1cnns1 |  | inactive
